The record followed here is PubChem BioAssay (NCATS).

Records with an inconclusive call do not appear. The source made the active and inactive calls. Unless noted, calls follow the shape of the dose curve; as a rule, active = well fitted curve in the direction sought with a large enough effect; inconclusive = small, poorly fitted or top-dose-only effect, or another doubt; inactive = no such curve, though single readings can be large; an effect the other way counts as inactive or inconclusive.

Test [1] in a line: Confirmation and Secondary Assay for Modulators of Hemoglobin Beta Chain Splicing at IVS2 705 locus (AID 930).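 Also: HeLa cells stably expressing the EGFP-705 splicing reporter; GFP fluorescence per well restored by corrected splicing of the IVS2-705 intron in EGFP; % of control where 0% means no effect.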 A digest of the protocol:
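HeLa EGFP-705 reporter; 500 cells/well, o/n 37C 5% CO2; cpd 2 d; 488 ex/500-520 em laser scan; total peak GFP intensity/well. Ref: 500 nM […] antisense PNA.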

Test [2] in a line: qHTS Assay for Lipid Storage Modulators (AID 1519; calls by dose curve; as to activity change, negative = inhibition: % is scaled to controls: 0 for no effect and ±100 for the full control effect). As to conditions: Drosophila S3 cells, BODIPY lipid droplet/cell ratio, laser cytometry, cells loaded with oleic acid; for activity change, negative = inhibition: at 57.5 µM (top of the series). A digest of the protocol:
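Cells seeded at 5,000 per well were treated with compounds over a concentration series and loaded with oleic acid (400 uM, as added). Lipid droplet fluorescence (488 nm excitation, 500-530 nm channel) was read by laser-scanning cytometry and normalized to 20 uM Triacsin C.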

Test [3] is described as follows: qHTS profiling for inhibitors of Plasmodium falciparum proliferation (AID 504749). Also: potency is read from the fitted curve at half-maximal effect.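 As to activity, negative = inhibition: 0% = DMSO vehicle and full inhibition = artemisinin control.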 As to all read-outs here: nearly all actives have a fitted effect of over 60% in size. To be noted: P. falciparum in erythrocytes, SYBR Green DNA, 72 h; for activity, negative = inhibition: at 28.7 µM (top of the series). In short, it runs like this: (§1)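 SYBR Green fluorescence (ex 485 nm, em 535 nm) reports parasite DNA after 72 h compound exposure of infected red cells at 0.3% parasitemia, 2.5% hematocrit; signal normalized to 0.29 uM artemisinin and vehicle wells.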
For orientation: Quantitative high-throughput screening tests each substance at several concentrations.

The next test relates to C2A. Described as above. To be noted: P. falciparum in erythrocytes, SYBR Green DNA, 72 h; series mostly up to 12.8 µM. In short, it runs like this:
as §1

The next test relates to CP185. The test is described as above. To be noted: P. falciparum in erythrocytes, SYBR Green DNA, 72 h; series mostly up to 12.8 µM. A digest of the protocol:
as §1

For another test, the system named is CP201. The description is as above. To be noted: P. falciparum in erythrocytes, SYBR Green DNA, 72 h; series mostly up to 12.8 µM. In short, it runs like this: as §1
For another test, the system named is CP238. The test is described as above. As to conditions: P. falciparum in erythrocytes, SYBR Green DNA, 72 h; series mostly up to 12.8 µM. A digest of the protocol:
as §1

The subject of the next test is CP262. The description is as above. As to conditions: P. falciparum in erythrocytes, SYBR Green DNA, 72 h; series mostly up to 12.8 µM. A digest of the protocol: as §1
Another test concerns CP268. The description is as above. As to conditions: P. falciparum in erythrocytes, SYBR Green DNA, 72 h; series mostly up to 12.8 µM. In short, it runs like this: as §1
The next test has as its system CP269. The description is as above. As to conditions: P. falciparum in erythrocytes, SYBR Green DNA, 72 h; series mostly up to 12.8 µM. A digest of the protocol:
as §1

The next test concerns CP305. Described as above. To be noted: P. falciparum in erythrocytes, SYBR Green DNA, 72 h; series mostly up to 12.8 µM. A digest of the protocol: as §1
For a further test, the system named is CP315. The test is described as above. As to conditions: P. falciparum in erythrocytes, SYBR Green DNA, 72 h; series mostly up to 12.8 µM. A digest of the protocol: as §1
The test system of a further test is CP325. The description is as above. As to conditions: P. falciparum in erythrocytes, SYBR Green DNA, 72 h; series mostly up to 12.8 µM. In short, it runs like this:
as §1

For a further test, the system named is CP329. The test is described as above. As to conditions: P. falciparum in erythrocytes, SYBR Green DNA, 72 h; series mostly up to 12.8 µM. In short, it runs like this:
as §1

A further test has as its system FAB9. The description is as above. As to conditions: P. falciparum in erythrocytes, SYBR Green DNA, 72 h; series mostly up to 12.8 µM. A digest of the protocol:
as §1

In a further test the test system is JCK. Described as above. As to conditions: P. falciparum in erythrocytes, SYBR Green DNA, 72 h; series mostly up to 12.8 µM. A digest of the protocol: as §1
A further test relates to PC15. The test is described as above. As to conditions: P. falciparum in erythrocytes, SYBR Green DNA, 72 h; series mostly up to 12.8 µM. A digest of the protocol:
as §1

The next test deals with PC49. The test is described as above. To be noted: P. falciparum in erythrocytes, SYBR Green DNA, 72 h; series mostly up to 12.8 µM. A digest of the protocol: as §1
Test [4] addresses Ubiquitin carboxyl-terminal hydrolase 1 (Homo sapiens) (UniProt O94782). The test is described as follows: Inhibitors of USP1/UAF1: Pilot qHTS (AID 504865).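 Also: rhodamine fluorescence freed from ubiquitin-rhodamine substrate followed over time; top concentration of the series differs between compounds; % is scaled to controls: 0 for no effect and ±100 for the full control effect; nearly all actives have a fitted effect of over 35% in size.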 In short, it runs like this:
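USP1/UAF1 complex (1nM) preincubated with compound 15 min at room temperature, then Ub-Rho substrate (150nM final) added. Fluorescence read kinetically at 480/540 nm, 6 reads every 60 seconds. Buffer: 50mM HEPES pH 7.8, 0.5mM EDTA, 0.1 mg/ml BSA, 1mM TCEP, 0.01% Tween-20.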

The subject of a further test is CP211. The test is described as follows: qHTS profiling for inhibitors of Plasmodium falciparum proliferation (AID 504749). Also: nearly all actives have a fitted effect of over 60% in size. Also: potency is read from the fitted curve at half-maximal effect.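 As to activity, negative = inhibition: 0% = DMSO vehicle and full inhibition = artemisinin control.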 To be noted: P. falciparum in erythrocytes, SYBR Green DNA, 72 h; series mostly up to 12.8 µM. A digest of the protocol: as §1
Setting [5] is: measured here: cell count channel max response.
The mark [6] stands for this setting: measured here: lipid channel max response.

Chain of Ubiquitin carboxyl-terminal hydrolase 1 (Homo sapiens) (O94782 whole entry, looked up): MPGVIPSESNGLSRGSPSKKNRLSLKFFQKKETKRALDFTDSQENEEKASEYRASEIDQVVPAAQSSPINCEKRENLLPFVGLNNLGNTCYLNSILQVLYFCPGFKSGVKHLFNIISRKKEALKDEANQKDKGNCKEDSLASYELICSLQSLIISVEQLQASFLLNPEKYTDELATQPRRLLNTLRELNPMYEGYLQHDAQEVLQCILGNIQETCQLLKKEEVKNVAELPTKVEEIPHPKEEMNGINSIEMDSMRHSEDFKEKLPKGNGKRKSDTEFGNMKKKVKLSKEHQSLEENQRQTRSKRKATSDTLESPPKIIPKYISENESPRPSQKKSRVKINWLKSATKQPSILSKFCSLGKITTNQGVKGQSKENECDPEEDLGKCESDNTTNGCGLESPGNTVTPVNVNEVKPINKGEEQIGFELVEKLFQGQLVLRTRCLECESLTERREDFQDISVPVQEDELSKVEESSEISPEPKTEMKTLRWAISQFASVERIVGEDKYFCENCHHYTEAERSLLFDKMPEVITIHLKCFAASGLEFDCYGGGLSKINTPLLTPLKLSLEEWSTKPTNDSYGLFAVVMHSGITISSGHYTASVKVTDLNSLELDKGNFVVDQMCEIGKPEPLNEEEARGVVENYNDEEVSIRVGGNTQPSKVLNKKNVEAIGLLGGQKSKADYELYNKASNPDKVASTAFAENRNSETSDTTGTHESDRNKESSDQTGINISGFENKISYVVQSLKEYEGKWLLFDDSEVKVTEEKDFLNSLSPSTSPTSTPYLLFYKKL

As for `C/C1=C2N=C(/C=C3N=C(/C(C)=C4\[N-]C(C)(C5N=C1C(C)(CCC(=O)NCC(C)OP(=O)([O-])O[C@H]1C(O)C(n6cnc7cc(C)c(C)cc76)O[C@@H]1CO)C5CC(N)=O)C(C)(CC(N)=O)C4CCC(N)=O)C(C)(CC(N)=O)C\3CCC(N)=O)C(C)(C)C/2CCC(N)=O.[CH2-]C1OC(n2cnc3c(N)ncnc32)C(O)C1O.[Co]` (stereo partly drawn), the Potency result (in [1]; with C2A; in the test with CP185; in the test on CP201; with CP238; in the test with CP262) was “inactive” each time. The Potency result in the test on CP268, with CP269, in the test on CP305, in the test with CP315, in the test with CP325 and in the test with CP329 was “inactive” throughout. The Potency entry in the test on FAB9, in the test on JCK, with PC15 and in the test on PC49 was “inactive” throughout. Also, in test [2], the activity change, negative = inhibition was 3.3% (inactive). The max response came out at 22.1% in test [2] (setting [5]) and 29.7% in [2] (setting [6]). Moreover, the activity, negative = inhibition in test [3] (parasite line A) is 4.62% (inactive); in test [3] (parasite line B), 4.58% (inactive).

As to `C[C@]1(c2ccccc2)OC(C(=O)O)=CC1=O`, the activity change, negative = inhibition in test [2] is -2% (inactive). Also, the max response in test [2] (setting [5]) is -4.61%; in test [2] (setting [6]), -6.08%. Besides, the Potency result (in [4]; in the test on C2A; in the test on CP185; in the test with CP201; with CP211; with CP238) was “inactive” in each case. For the same compound, the Potency result with CP262, in the test on CP268, in the test on CP269, in the test with CP305, in the test with CP315 and with CP325 was “inactive” each time. In addition, the Potency result in the test with CP329, in the test with FAB9, in the test with JCK, in the test on PC15 and in the test on PC49 was “inactive” in each case. The results for the activity, negative = inhibition in test [3] (parasite line A) and in test [3] (parasite line B) were 4.24% (inactive) and 8.18% (inactive), respectively.

Regarding `CCC(C)C(=O)OC1CCC=C2C=CC(C)C(CCC3CC(O)CC(=O)O3)[C@@H]21` (stereo partly drawn), the Potency result (in test [1]; in the test on C2A; with CP185; with CP201; in the test on CP211; in the test on CP238) was “inactive” throughout. For the same compound, the Potency entry with CP262, in the test on CP268, in the test with CP269, in the test with CP305, in the test on CP315 and in the test with CP325 was “inactive” each time. For the same compound, the Potency entry in the test on CP329, in the test on FAB9, with JCK, in the test on PC15 and in the test with PC49 was “inactive” throughout. In addition, the activity change, negative = inhibition in test [2] is 0.311% (inactive). Also, the results for the max response in test [2] (setting [5]) and in test [2] (setting [6]) were 8.24% and 6.43%, respectively. Further, the activity, negative = inhibition in [3] (parasite line A) was 6.36% (inactive); in test [3] (parasite line B), -8.04% (inactive).

As to `CO[C@]12C(COC(N)=O)C3=C(C(=O)C(C)=C(N)C3=O)N1CC1NC12` (stereo partly drawn), the Potency entry (in test [1]; in the test on CP262) was “inactive” each time. For the same compound, in test [2], the activity change, negative = inhibition is 3.3% (inactive). Moreover, the max response came to 5.7% in [2] (setting [5]) and 11.5% in test [2] (setting [6]). In addition, the Potency is 1.26 µM (active) in test [3] (parasite line A); 1.26 µM (active) in test [3] (parasite line B); 1.26 µM (active) in the test on C2A; 0.708 µM (active) with CP185; 19 µM (active) with CP211; 0.631 µM (active) in the test on CP238. Also, the Potency was 5.01 µM (active) in the test with FAB9, 5.01 µM (active) with JCK, 1.41 µM (active) with PC15 and 3.55 µM (active) with PC49.

As for `CCCC(=O)O[C@]1(C(=O)CO)CCC2[C@@H]3CCC4=CC(=O)CC[C@]4(C)C3C(O)C[C@]21C` (stereo partly drawn), the Potency result (in [1]; in test [4]; in the test on C2A; in the test on CP185; with CP201; with CP211) was “inactive” in each case. Also, the Potency result in the test with CP238, in the test on CP262, in the test on CP268, with CP269, in the test with CP305 and with CP315 was “inactive” throughout. For the same compound, the Potency result with CP325, in the test on CP329, in the test with FAB9, in the test on JCK, in the test with PC15 and in the test on PC49 was “inactive” each time. In addition, the activity change, negative = inhibition in test [2] is 9.93% (inactive). Also, the max response in [2] (setting [5]) is 7.86%; in test [2] (setting [6]) it was 23.2%. Also, the results for the activity, negative = inhibition in [3] (parasite line A) and in test [3] (parasite line B) were 6.2% (inactive) and 17.5% (inactive), respectively.
